PfHsp90 set2 = inhibits growth of yeast expressing Plasmodium falciparum Hsp90; S. cerevisiae expressing PfHsp90, BacTiter-Glo ATP, 48 h; yeast lacking PDR1 and PDR3 efflux regulators; inhibition, % at 9.4 µM; 310,000 compounds, 0.32% hits;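 active = every replicate shows inhibition above about 80%, whatever the replicate mean, limit read from the data; inconclusive = mean inhibition reaches the set limit but some replicate falls short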;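 also: 0% = DMSO neutral controls and 100% = 20 µM radicicol positive controls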
tim10-1 inh = inhibits growth of tim10-1 mutant yeast | S. cerevisiae tim10-1 ts strain growth, BacTiter-Glo, 24 h | inhibition, % at 20 µM | 330,000 compounds, 2.2% hits | AID 463190;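 active = inhibition of at least 40%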;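 also: mutant grown at 25 °C; 0% = DMSO wells with yeast and 100% = wells holding no yeast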
tim23-1 inh = growth inhibitors of tim23-1 mutant yeast. S. cerevisiae tim23-1 growth, BacTiter-Glo luminescence, 24 h. inhibition, % at 20 µM. 330,000 compounds, 1.3% hits. AID 463212;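 active = growth inhibition of the mutant yeast at or above 50%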;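 also: temperature-sensitive mutant grown at 25 °C; plate controls were DMSO-treated mutant yeast for no effect and medium wells lacking yeast for full effect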
TIM10 inh = growth inhibitors of TIM10 yeast strain | inhibition, % at 10 µM | AID 463195 | 330,000 compounds, 1.4% hits | S. cerevisiae TIM10 strain growth, BacTiter-Glo luminescence, 24 h;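 active = inhibition of 40% or more at the single tested concentration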;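 also: wild-type TIM10 isogenic control strain grown at permissive 25 °C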
Calb FLC = affects C. albicans growth with fluconazole | C. albicans CaCi-2 (fluconazole-resistant clinical isolate) + fluconazole, Alamar Blue growth, 48 h | growth inhibition, % (test concentration not listed) | 300,000 compounds, 0.57% hits | AID 1979;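 active = growth inhibition above about 58% in most replicates, limit read from the data, passing the limit was not always enough; inconclusive = exactly half the replicates above a set limit; inactive = most replicates below a set limit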;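 also: all wells also contain fluconazole at 8 µg/ml as a sub-toxic cotreatment; 0% = median of DMSO wells and 100% = median of geldanamycin control wells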
SKKanGAS inh = blocks kanamycin growth of S. pyogenes SKKanGAS strain; BacTiter-Glo, 6 h; inhibition, % at 7.5 µM; 300,000 compounds, 1.3% hits; AID 1662;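 active = mean replicate score, as percent of positive control median, at least 50; inconclusive = mean below 50 but one replicate at or above 50; inactive = mean and every replicate below 50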;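 also: strain carries kanamycin resistance gene driven by streptokinase promoter and grows in 40 µg/ml kanamycin; loss of luminescence reflects streptokinase promoter inhibition or plain growth inhibition; 0% = median of DMSO wells and 100% = positive control at its reference dose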
tim10-1 confirm = confirmation of tim10-1 mutant yeast growth inhibitors; shares compounds with tim10-1 inh; S. cerevisiae tim10-1 ts strain growth, BacTiter-Glo, 24 h; inhibition, % at 20 µM; 7,400 compounds, 56% hits; AID 463213;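 active = inhibition of yeast growth at or above a set limit in either of two repeat tests at 20 µM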;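 also: tim10-1 mutant grown at permissive 25 °C to find synthetic lethal compounds; 0% = DMSO yeast wells and 100% = medium wells without yeast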
An asterisk follows results filed as active; ? = inconclusive; . = no result shown. Compounds with a hit are over-represented: about 4.7% of the library has one in this group of screens.

SMILES	PfHsp90 set2	tim10-1 inh	tim23-1 inh	TIM10 inh	Calb FLC	SKKanGAS inh	tim10-1 confirm
Cc1nc(NCc2cccnc2)c2c3c(sc2n1)CCCC3	19	45*	16	18	32	5	5
Cc1nn(C)cc1/C=N/NC(=S)Nc1ccc(Cl)cc1Cl	-9	27	24	9	0	4	.
Cc1ccc2nc(NC(=O)C3CCN(S(=O)(=O)c4cccs4)CC3)sc2c1	0	42*	21	31	39	24	19
O=c1c2ccccc2nc(SCc2cn3ccsc3n2)n1-c1ccc(F)cc1	-3	43*	32	18	33	4	19
Clc1ccc(Cn2c(-c3cccnc3Cl)nc3ccccc32)cc1	1	43*	31	7	6	3	26
C/C(=N\NC(=S)NCCc1ccccc1)c1ccc(C)cc1	.	37	24	35	-1	27	.
CCOc1ccccc1-c1nn2c(Cc3ccccc3)nnc2s1	.	41*	35	38	24	-4	6
O=C(c1cc(COc2ccc(F)cc2Cl)on1)N1CCCC(OCc2cccnc2)C1 (stereo unspecified)	19	44*	20	8	-12	-10	26
O=C(CC1S/C(=N/N=C2CCCCCC2)NC1=O)Nc1ccc(Br)cc1F (stereo unspecified)	-8	44*	35	17	20	1	21
FC(F)(F)c1cnc(COc2ccc(Cl)cc2Cl)c(Cl)c1	9	2	12	-14	-1	14	.
CCN(CC(=O)NCc1ccc(Cl)cc1)C(=O)COc1ccc(Cl)cc1Br	2	10	32	-1	-1	1	.
C/C(=N\NC(=O)c1cc2c(s1)CCC(C)C2)c1ccncc1 (stereo unspecified)	8	54*	40	21	12	-8	32*
O=C(CSc1nc2cc(Cl)ccc2s1)c1ccco1	-42	43*	43	19	-8	-4	37*
CCc1cc2c(=O)oc(-c3ccc(Br)cc3)nc2s1	16	0	21	21	8	2	.
COc1ccc(Cc2nnc(NC(=O)Nc3ccccc3F)s2)cc1OC	11	8	15	-3	-11	13	.
CC(C)NC(=O)N(C)C[C@H]1Oc2ccc(NC(=O)Cc3ccccc3)cc2C(=O)N([C@H](C)CO)C[C@@H]1C	15	-12	-14	1	.	.	.
COc1cc(OC)c(C(=O)NCCCn2ccnc2)cc1OC	.	9	-8	13	-7	-2	.
COc1ccc(C(=O)NCCOc2ccccc2Cl)c(OC)c1OC	-18	-3	-15	-54	7	0	.
COc1ccc(OC)c(C2=NS(=O)(=O)N(C)C(C(=O)Nc3ccc(F)cc3F)=C2)c1	-39	42*	26	-4	2	5	19
COc1ccc(/C=C2\SC(N3CCCCC3)=NC2=O)cc1	-10	47*	46	31	4	-6	44*
Cc1ccc(/C(O)=C/c2nc3ccccc3oc2=O)cc1	.	-30	-18	-5	-1	4	.
N/C(=N\OC(=O)CCC1CCCC1)c1ccc([N+](=O)[O-])cc1	-68	61*	30	18	-20	0	58*
O=C1NC(=O)C2(Br)Nc3ccc(Br)cc3C(=O)C2N1 (stereo unspecified)	1	.	.	.	.	.	.
CCOC(=O)n1c(=O)n(Cc2ccc(F)cc2)c2ccccc21	-16	24	29	-1	-4	2	.
O=C(Nc1cccnc1)c1cn(-c2ccccc2)nc1-c1cccs1	24	43*	42	40	49	-3	43*

Source: PubChem
